The results in this text go back to ChEMBL document CHEMBL1961873, “Compounds: GSK PKIS; Assays: Nanosyn kinase panel” (2012).

The target in the first test is Fibroblast growth factor receptor 3 (Homo sapiens) (UniProt P22607). As to conditions: at 0.1 µM.
Fibroblast growth factor receptor 3 (Homo sapiens), sequence (P22607 23-806 limits assumed): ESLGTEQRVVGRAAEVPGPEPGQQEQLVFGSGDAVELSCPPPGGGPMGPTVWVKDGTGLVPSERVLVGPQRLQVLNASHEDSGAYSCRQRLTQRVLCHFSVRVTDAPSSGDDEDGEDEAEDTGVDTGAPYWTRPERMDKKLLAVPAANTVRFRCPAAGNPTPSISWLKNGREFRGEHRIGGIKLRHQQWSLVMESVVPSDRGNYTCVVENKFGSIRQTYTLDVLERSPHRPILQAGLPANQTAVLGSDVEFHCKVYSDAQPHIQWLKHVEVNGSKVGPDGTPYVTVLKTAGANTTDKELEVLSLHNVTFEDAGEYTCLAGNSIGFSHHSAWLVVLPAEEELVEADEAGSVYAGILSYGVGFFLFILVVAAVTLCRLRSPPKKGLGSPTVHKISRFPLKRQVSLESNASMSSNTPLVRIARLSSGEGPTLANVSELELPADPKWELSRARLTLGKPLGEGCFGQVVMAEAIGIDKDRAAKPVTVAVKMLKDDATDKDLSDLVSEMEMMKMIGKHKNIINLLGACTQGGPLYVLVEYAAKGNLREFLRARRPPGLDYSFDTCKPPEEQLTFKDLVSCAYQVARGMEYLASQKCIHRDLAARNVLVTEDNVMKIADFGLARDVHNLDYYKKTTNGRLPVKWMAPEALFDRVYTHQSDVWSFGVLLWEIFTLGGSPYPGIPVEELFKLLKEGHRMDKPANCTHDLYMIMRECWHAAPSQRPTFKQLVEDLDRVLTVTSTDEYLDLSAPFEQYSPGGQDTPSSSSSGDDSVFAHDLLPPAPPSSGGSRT
Consider `CCOc1ccc2c(-c3ccnc(Nc4cccc(C(F)(F)F)c4)n3)cnn2n1`, for which the inhibition turned out to be 2.18%.
`COc1cccc(-n2ncc3c(N/N=C/c4ccc(F)cc4)ncnc32)c1`: the inhibition came out at 6.59%.
Turning to `COc1cc(Nc2nccc(Nc3ccc4c(C)n[nH]c4c3)n2)cc(OC)c1OC`, the inhibition stood at 8.22%.
In the case of `CC1=C(C(=O)Nc2cc(Cl)c3[nH]ncc3c2)C(c2ccc(C(F)(F)F)cc2)CC(=O)N1` (stereo unspecified), the inhibition came to 9.2%.
Regarding `CCn1c(-c2nonc2N)nc2c(C#CC(C)(C)O)ncc(OC3CCNCC3)c21`, the inhibition was 7.92%.
`CNC(=O)c1cccc(C#Cc2cncnc2Nc2ccc(OCc3cccc(F)c3)c(Cl)c2)c1`: the inhibition was 1.87%.
With `COc1ccc(-c2cc3c(N)ncnc3o2)cc1`, the inhibition was -0.11%.
On to `COc1cc(/C=N/Nc2ncnc3[nH]ncc23)ccc1O`, for which the inhibition came out at 5.91%.
In the case of `COc1cc2ncn(-c3cc(OCc4ccccc4C(F)(F)F)c(C(=O)N(C)C)s3)c2cc1OC`, the inhibition was determined as 1.53%.
On to `NS(=O)(=O)c1ccc(Nc2ncc(-c3ccccc3)o2)cc1`, for which the inhibition is 7.08%.

For the next test the target is unchanged. The settings on record: at 1 µM.
On to `CCCN(CCS(C)(=O)=O)Cc1ccc(-c2ccc3ncnc(Nc4ccc(OCc5cccc(F)c5)c(Cl)c4)c3c2)o1`, for which the inhibition was found to be 2.41%.
On the same count and under the same terms, with `Cc1ccc2c(-c3ccnc(Nc4ccccc4)n3)c(-c3ccc(F)cc3)nn2n1` the figure was 8.54%; with `FC(F)(F)c1cccc(-c2nn3ncccc3c2-c2ccnc(Nc3ccc4c(c3)OCCO4)n2)c1`, 7.93%; with `N#Cc1c(NC(=O)CN2CCOCC2)sc2c1CCCC2`, 6.45%.
For the molecule `c1ccc(COc2ccc(Nc3ncnc4ccc(-c5ccco5)cc34)cc2)cc1`, the inhibition was determined as 7.69%.
Still for that read-out and setting: with `Fc1ccc(-c2nn3ccccc3c2-c2ccncc2)cc1` the figure was 2.66%; with `Cc1cccc(Nc2ncc(-c3ccccc3)o2)c1`, 4.17%; with `COc1cc2c(cc1Nc1nc(Nc3ccsc3C(N)=O)c3cc[nH]c3n1)N(C(=O)CN(C)C)CCC2(C)C`, 7.81%.
`c1cc(-c2cnn3nc(N4CCOCC4)ccc23)nc(NC2CC2)n1`: the inhibition was found to be 10.9%.
Still for that read-out and setting: to `CC(=O)NCc1cccc(C#Cc2cncnc2Nc2ccc(OCc3cccc(F)c3)c(Cl)c2)c1` belongs 0.49%; to `CC(=O)Nc1cccc(C#Cc2cncnc2Nc2ccc(OCc3cccc(F)c3)c(Cl)c2)c1`, 5.53%; to `Nc1nc(-c2cccc(Cl)c2)c(-c2ccc3ncccc3n2)s1`, 8.26%.
For the molecule `COc1ccc(-c2oc3ncnc(N)c3c2-c2ccc(NC(=O)Nc3cc(C(F)(F)F)ccc3F)cc2)cc1`, the inhibition amounted to 63.8%.
Consider `CC(C)(CO)CNC(=O)c1ccc2c(c1)/C(=N/Nc1ccc(S(N)(=O)=O)cc1)C(=O)N2`, for which the inhibition was 5.3%.
The same measure, in the same setting: with `CCNC(=O)O[C@H]1CN[C@H](C#Cc2cc3ncnc(Nc4ccc(OCc5cccc(F)c5)c(Cl)c4)c3s2)C1` the figure was 4.14%.
Turning to `O=C(O[C@H]1CN[C@H](C#Cc2cc3ncnc(Nc4ccc(Cc5ccccc5)cc4)c3s2)C1)N1CCOCC1`, the inhibition was determined as 0.73%.
Turning to `CCn1c(-c2nonc2N)nc2ccccc21`, the inhibition was 2.35%.
On to `COc1ccc2[nH]c3c4[nH]c5ccc(OC)cc5c4c4c(c3c2c1)C(=O)NC4=O`, for which the inhibition was 15.2%.
On to `CCn1cc(-c2ccnc3[nH]ccc23)c(-c2cccc(NC(=O)Nc3ccc(OCc4ccccc4)cc3)c2)n1`, for which the inhibition turned out to be 0.39%.
On the same count and under the same terms, with `Fc1ccc(-c2nn3ncccc3c2-c2ccnc(Nc3ccc4c(c3)OCCO4)n2)cc1` the figure was 13.5%; with `CCN1CCC(CC(=O)Nc2n[nH]c3nnc(-c4cccc(F)c4F)cc23)CC1`, 1.89%.
For the molecule `CC(C)COC(=O)c1ccc2c(c1)/C(=C/Nc1ccc(S(N)(=O)=O)cc1)C(=O)N2`, the inhibition was determined as 10.8%.
Turning to `COC(=O)Nc1nc2ccc(S(=O)(=O)c3ccc(NC(=O)Nc4cc(C(F)(F)F)ccc4F)cc3)cc2[nH]1`, the inhibition amounted to 4.38%.
Consider `CCOc1ccc2c(-c3ccnc(Nc4cccc(C(F)(F)F)c4)n3)cnn2n1`, for which the inhibition was determined as 5.74%.
On the same count and under the same terms, with `COc1cccc(-n2ncc3c(N/N=C/c4ccc(F)cc4)ncnc32)c1` the figure was 6.78%.
The same measure, in the same setting: to `COc1cc(Nc2nccc(Nc3ccc4c(C)n[nH]c4c3)n2)cc(OC)c1OC` belongs 30.5%.
For the molecule `CC1=C(C(=O)Nc2cc(Cl)c3[nH]ncc3c2)C(c2ccc(C(F)(F)F)cc2)CC(=O)N1` (stereo unspecified), the inhibition worked out at 3.77%.
The same measure, in the same setting: with `CCn1c(-c2nonc2N)nc2c(C#CC(C)(C)O)ncc(OC3CCNCC3)c21` the figure was 2.73%; with `COc1ccc(-c2cc3c(N)ncnc3o2)cc1`, -2.94%; with `COc1cc(/C=N/Nc2ncnc3[nH]ncc23)ccc1O`, 19%.
As for `COc1cc2ncn(-c3cc(OCc4ccccc4C(F)(F)F)c(C(=O)N(C)C)s3)c2cc1OC`, the inhibition came out at 8.98%.
Take `NS(=O)(=O)c1ccc(Nc2ncc(-c3ccccc3)o2)cc1`: the inhibition was 11.2%.

The target in the next test is Fibroblast growth factor receptor 4 (Homo sapiens) (UniProt P22455). As to conditions: at 0.1 µM.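 Further: values are mean percent inhibition of FGFR4.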
Fibroblast growth factor receptor 4 (Homo sapiens), sequence (P22455 22-802 limits assumed): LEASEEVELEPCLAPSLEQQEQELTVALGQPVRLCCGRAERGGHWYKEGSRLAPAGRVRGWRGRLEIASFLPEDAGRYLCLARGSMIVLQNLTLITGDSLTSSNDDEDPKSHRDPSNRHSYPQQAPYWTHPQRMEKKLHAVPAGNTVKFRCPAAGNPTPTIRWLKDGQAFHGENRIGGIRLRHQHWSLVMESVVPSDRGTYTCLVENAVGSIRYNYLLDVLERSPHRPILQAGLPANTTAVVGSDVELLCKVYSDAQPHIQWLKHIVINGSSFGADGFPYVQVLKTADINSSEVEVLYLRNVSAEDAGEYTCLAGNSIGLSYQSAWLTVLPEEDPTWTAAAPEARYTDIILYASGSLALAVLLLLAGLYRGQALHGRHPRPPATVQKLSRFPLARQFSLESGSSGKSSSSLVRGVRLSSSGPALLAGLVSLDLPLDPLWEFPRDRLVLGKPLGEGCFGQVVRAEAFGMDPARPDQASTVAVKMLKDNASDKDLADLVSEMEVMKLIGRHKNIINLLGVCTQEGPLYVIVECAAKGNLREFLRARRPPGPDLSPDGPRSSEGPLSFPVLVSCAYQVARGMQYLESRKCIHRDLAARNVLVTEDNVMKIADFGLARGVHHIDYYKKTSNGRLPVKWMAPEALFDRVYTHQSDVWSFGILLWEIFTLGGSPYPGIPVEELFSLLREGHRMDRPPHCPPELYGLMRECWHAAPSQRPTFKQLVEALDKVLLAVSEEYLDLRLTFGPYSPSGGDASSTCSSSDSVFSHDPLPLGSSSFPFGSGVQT
With `CCCN(CCS(C)(=O)=O)Cc1ccc(-c2ccc3ncnc(Nc4ccc(OCc5cccc(F)c5)c(Cl)c4)c3c2)o1`, the inhibition was determined as 1.61%.
For `Cc1ccc2c(-c3ccnc(Nc4ccccc4)n3)c(-c3ccc(F)cc3)nn2n1`, the inhibition amounted to 1.19%.
For `Fc1ccc(-c2cc(-c3c[nH]nc3-c3ccccn3)ccn2)cc1`, the inhibition was -0.17%.
In the case of `FC(F)(F)c1cccc(-c2nn3ncccc3c2-c2ccnc(Nc3ccc4c(c3)OCCO4)n2)c1`, the inhibition was 0.03%.
Consider `N#Cc1c(NC(=O)CN2CCOCC2)sc2c1CCCC2`, for which the inhibition was -0.36%.
As to `c1ccc(COc2ccc(Nc3ncnc4ccc(-c5ccco5)cc34)cc2)cc1`, the inhibition came to 3.87%.
With `Fc1ccc(-c2nn3ccccc3c2-c2ccncc2)cc1`, the inhibition worked out at 0.84%.
On to `Cc1cccc(Nc2ncc(-c3ccccc3)o2)c1`, for which the inhibition came to 2.94%.
For the molecule `COc1cc2c(cc1Nc1nc(Nc3ccsc3C(N)=O)c3cc[nH]c3n1)N(C(=O)CN(C)C)CCC2(C)C`, the inhibition is -6.03%.
Consider `c1cc(-c2cnn3nc(N4CCOCC4)ccc23)nc(NC2CC2)n1`, for which the inhibition came out at 1.73%.
As for `CC(=O)NCc1cccc(C#Cc2cncnc2Nc2ccc(OCc3cccc(F)c3)c(Cl)c2)c1`, the inhibition was 0.41%.
Regarding `CC(=O)Nc1cccc(C#Cc2cncnc2Nc2ccc(OCc3cccc(F)c3)c(Cl)c2)c1`, the inhibition came out at 0.9%.
`Nc1nc(-c2cccc(Cl)c2)c(-c2ccc3ncccc3n2)s1`: the inhibition is -1.18%.
On the same count and under the same terms, with `COc1ccc(-c2oc3ncnc(N)c3c2-c2ccc(NC(=O)Nc3cc(C(F)(F)F)ccc3F)cc2)cc1` the figure was 5.68%; with `CC(C)(CO)CNC(=O)c1ccc2c(c1)/C(=N/Nc1ccc(S(N)(=O)=O)cc1)C(=O)N2`, 0.38%.
As for `CCNC(=O)O[C@H]1CN[C@H](C#Cc2cc3ncnc(Nc4ccc(OCc5cccc(F)c5)c(Cl)c4)c3s2)C1`, the inhibition stood at 1.14%.
The same measure, in the same setting: with `O=C(O[C@H]1CN[C@H](C#Cc2cc3ncnc(Nc4ccc(Cc5ccccc5)cc4)c3s2)C1)N1CCOCC1` the figure was 4.79%; with `CCn1c(-c2nonc2N)nc2ccccc21`, 0.05%; with `COc1ccc2[nH]c3c4[nH]c5ccc(OC)cc5c4c4c(c3c2c1)C(=O)NC4=O`, 2.26%.
For `CCn1cc(-c2ccnc3[nH]ccc23)c(-c2cccc(NC(=O)Nc3ccc(OCc4ccccc4)cc3)c2)n1`, the inhibition was -0.55%.
Still for that read-out and setting: with `Fc1ccc(-c2nn3ncccc3c2-c2ccnc(Nc3ccc4c(c3)OCCO4)n2)cc1` the figure was -2%; with `CCN1CCC(CC(=O)Nc2n[nH]c3nnc(-c4cccc(F)c4F)cc23)CC1`, 0.88%.
As for `CC(C)COC(=O)c1ccc2c(c1)/C(=C/Nc1ccc(S(N)(=O)=O)cc1)C(=O)N2`, the inhibition is 4.93%.
As for `COC(=O)Nc1nc2ccc(S(=O)(=O)c3ccc(NC(=O)Nc4cc(C(F)(F)F)ccc4F)cc3)cc2[nH]1`, the inhibition was -1.95%.
On to `CCOc1ccc2c(-c3ccnc(Nc4cccc(C(F)(F)F)c4)n3)cnn2n1`, for which the inhibition is -0.43%.
In the case of `COc1cccc(-n2ncc3c(N/N=C/c4ccc(F)cc4)ncnc32)c1`, the inhibition was -0.12%.
Same read-out and setting: to `COc1cc(Nc2nccc(Nc3ccc4c(C)n[nH]c4c3)n2)cc(OC)c1OC` belongs 2.39%.
In the case of `CC1=C(C(=O)Nc2cc(Cl)c3[nH]ncc3c2)C(c2ccc(C(F)(F)F)cc2)CC(=O)N1` (stereo unspecified), the inhibition turned out to be 2.42%.
In the case of `CCn1c(-c2nonc2N)nc2c(C#CC(C)(C)O)ncc(OC3CCNCC3)c21`, the inhibition turned out to be 6.43%.
As to `CNC(=O)c1cccc(C#Cc2cncnc2Nc2ccc(OCc3cccc(F)c3)c(Cl)c2)c1`, the inhibition was 0.5%.
`COc1ccc(-c2cc3c(N)ncnc3o2)cc1`: the inhibition came to 2.88%.
On the same count and under the same terms, with `COc1cc(/C=N/Nc2ncnc3[nH]ncc23)ccc1O` the figure was -1.95%; with `COc1cc2ncn(-c3cc(OCc4ccccc4C(F)(F)F)c(C(=O)N(C)C)s3)c2cc1OC`, -1.7%.
On the same count and under the same terms, with `NS(=O)(=O)c1ccc(Nc2ncc(-c3ccccc3)o2)cc1` the figure was 2.06%.

One may read the inhibition as the drop in the measured response relative to a control, in per cent.
